Activity calls are given as the source filed them.
How the values were obtained:
[1] = small molecules captured by biotinylated probe aFSTL3 – biochemical, small-molecule microarray, fluorescence 635/667, stem cell growth factor project, primary screen (AID 1064); conditions: higher = more signal;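 note: measures binding of the biotinylated anti-FSTL3 antibody to printed compounds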
[2] = binders from COS7 lysate, DM2A8 probe, primary screen, torsin A project, cell lysate, small-molecule microarray, fluorescence 635/667 (AID 1065); conditions: higher = more signal, COS7 lysate expressing mutant human TOR1A
[3] = small molecules captured by biotinylated probe aFGF2 – biochemical, small-molecule microarray, fluorescence 635/667, stem cell growth factor project, primary screen (AID 1067); conditions: higher = more signal;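 note: measures binding of biotinylated aFGF2 protein to printed compounds on slides; z-score merges feature fluorescence and signal-to-noise across triplicate slides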
[4] = small molecules captured by biotinylated probe aFGF10 – biochemical, small-molecule microarray, fluorescence 635/667, stem cell growth factor project, primary screen (AID 1071); conditions: higher = more signal;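 note: score merges 667 nm spot intensity and signal to noise from triplicate slides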
[5] = target: Neurogenic locus notch homolog protein 2 (Homo sapiens) (UniProt Q04721); assay: small molecules binding Notch2 protein – biochemical, small-molecule microarray, 635 nm fluorescence, stem cell growth factors, primary screen (AID 1073); conditions: higher = more signal
[6] = target: Pro-neuregulin-1, membrane-bound isoform (Homo sapiens) (UniProt Q02297); assay: small molecules binding neuregulin-1 protein – biochemical, small-molecule microarray, fluorescence 635/667, psychiatric disease protein project, primary screen (AID 1075); conditions: NRG1 binding, 635 nm fluorescence, higher = more signal;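 note: score combines 667 nm spot fluorescence with signal to noise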
[7] = tested on: Neuregulin-1 EGF-like domain; assay: small molecules binding NRG1 EGF domain – biochemical, small-molecule microarray, 635 nm fluorescence, primary screen (AID 1081); conditions: higher = more signal;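 note: binding of the protein to compounds printed on small-molecule microarray slides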
[8] = FRG1 expression reporter modulators in myotubes – cell-based, C2C12 myotubes, firefly/Renilla luciferase, luminescence, FRG1 inhibition for FSHD, primary screen (AID 1084); conditions: FRG1 promoter luciferase, higher = more signal, called active from +8 up or from −8 down
[9] = small molecules captured by biotinylated probe aFST – biochemical, small-molecule microarray, fluorescence 635/667, stem cell growth factor project, primary screen (AID 1086); conditions: higher = more signal;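 note: score merges 667 nm fluorescence with signal-to-noise of each printed compound spot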
[10] = binders of probe aHhip on microarray, primary screen, stem cell growth factor project, biochemical, small-molecule microarray, fluorescence 635/667 (AID 1087); conditions: higher = more signal;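 note: score merges spot fluorescence at 667nm with spot signal to noise ratio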

Neurogenic locus notch homolog protein 2 (Homo sapiens), sequence (Q04721 whole entry, looked up, canonical isoform): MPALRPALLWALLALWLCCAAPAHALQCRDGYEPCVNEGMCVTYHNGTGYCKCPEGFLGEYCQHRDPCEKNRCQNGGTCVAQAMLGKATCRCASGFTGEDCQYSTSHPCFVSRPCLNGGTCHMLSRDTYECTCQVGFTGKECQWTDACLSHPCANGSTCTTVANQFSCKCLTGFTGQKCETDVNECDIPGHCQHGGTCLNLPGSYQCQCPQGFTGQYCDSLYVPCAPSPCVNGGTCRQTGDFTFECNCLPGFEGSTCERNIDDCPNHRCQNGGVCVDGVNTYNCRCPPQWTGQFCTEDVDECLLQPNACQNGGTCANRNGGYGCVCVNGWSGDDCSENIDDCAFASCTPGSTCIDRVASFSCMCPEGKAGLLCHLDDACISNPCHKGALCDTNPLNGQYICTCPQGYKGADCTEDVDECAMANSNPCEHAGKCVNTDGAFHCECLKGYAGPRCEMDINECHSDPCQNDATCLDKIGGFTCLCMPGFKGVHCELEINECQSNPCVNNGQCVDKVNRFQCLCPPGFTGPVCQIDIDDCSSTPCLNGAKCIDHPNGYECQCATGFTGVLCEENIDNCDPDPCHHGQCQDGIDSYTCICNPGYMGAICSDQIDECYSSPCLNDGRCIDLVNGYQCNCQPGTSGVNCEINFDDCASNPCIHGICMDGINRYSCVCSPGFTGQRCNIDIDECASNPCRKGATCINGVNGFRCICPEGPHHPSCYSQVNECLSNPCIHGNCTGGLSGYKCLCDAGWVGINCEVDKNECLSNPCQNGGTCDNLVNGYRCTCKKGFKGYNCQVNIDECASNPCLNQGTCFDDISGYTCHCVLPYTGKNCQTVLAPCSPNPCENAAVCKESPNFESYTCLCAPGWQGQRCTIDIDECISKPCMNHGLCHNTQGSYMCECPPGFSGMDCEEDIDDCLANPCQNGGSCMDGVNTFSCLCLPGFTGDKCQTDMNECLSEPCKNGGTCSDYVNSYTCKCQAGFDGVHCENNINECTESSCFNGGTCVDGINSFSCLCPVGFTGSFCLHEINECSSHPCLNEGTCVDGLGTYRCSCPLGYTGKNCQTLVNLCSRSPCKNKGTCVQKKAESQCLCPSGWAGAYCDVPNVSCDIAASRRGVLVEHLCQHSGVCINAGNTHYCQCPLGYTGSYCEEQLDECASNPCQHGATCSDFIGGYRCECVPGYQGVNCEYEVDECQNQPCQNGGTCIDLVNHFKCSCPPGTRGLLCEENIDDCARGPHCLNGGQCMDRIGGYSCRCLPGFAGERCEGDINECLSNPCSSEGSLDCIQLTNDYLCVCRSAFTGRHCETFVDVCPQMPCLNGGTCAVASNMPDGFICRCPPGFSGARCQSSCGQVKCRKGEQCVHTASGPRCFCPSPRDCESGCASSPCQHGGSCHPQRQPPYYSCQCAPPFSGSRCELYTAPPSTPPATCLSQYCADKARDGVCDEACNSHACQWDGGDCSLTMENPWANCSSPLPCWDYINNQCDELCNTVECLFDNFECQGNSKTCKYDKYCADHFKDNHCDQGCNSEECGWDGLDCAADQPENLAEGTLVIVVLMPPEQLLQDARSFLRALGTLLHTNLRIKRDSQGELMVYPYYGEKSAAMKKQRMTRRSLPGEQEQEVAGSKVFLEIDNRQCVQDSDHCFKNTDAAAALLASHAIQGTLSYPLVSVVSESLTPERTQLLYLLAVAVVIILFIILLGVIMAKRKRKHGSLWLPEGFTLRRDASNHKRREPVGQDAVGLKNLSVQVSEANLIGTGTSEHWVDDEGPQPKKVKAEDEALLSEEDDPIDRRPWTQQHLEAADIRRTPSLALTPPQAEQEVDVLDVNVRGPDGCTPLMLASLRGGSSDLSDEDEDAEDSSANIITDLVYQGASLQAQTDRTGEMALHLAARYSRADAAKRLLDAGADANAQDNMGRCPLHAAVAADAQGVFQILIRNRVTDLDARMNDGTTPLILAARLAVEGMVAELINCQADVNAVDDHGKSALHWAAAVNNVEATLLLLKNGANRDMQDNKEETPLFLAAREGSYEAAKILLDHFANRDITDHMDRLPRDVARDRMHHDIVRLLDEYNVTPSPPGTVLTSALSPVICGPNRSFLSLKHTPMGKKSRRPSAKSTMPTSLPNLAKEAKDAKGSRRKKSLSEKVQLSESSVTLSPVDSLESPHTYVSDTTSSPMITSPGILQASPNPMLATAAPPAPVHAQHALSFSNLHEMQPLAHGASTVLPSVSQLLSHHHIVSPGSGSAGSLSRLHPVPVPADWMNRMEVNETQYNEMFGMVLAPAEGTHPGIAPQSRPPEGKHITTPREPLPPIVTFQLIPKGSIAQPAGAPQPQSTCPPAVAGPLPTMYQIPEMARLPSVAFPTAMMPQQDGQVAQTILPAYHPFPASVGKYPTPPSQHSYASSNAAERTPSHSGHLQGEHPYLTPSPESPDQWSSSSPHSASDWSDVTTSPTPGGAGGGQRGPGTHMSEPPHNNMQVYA
Pro-neuregulin-1, membrane-bound isoform (Homo sapiens), sequence (Q02297 whole entry, looked up, the tested form may be a part, canonical isoform): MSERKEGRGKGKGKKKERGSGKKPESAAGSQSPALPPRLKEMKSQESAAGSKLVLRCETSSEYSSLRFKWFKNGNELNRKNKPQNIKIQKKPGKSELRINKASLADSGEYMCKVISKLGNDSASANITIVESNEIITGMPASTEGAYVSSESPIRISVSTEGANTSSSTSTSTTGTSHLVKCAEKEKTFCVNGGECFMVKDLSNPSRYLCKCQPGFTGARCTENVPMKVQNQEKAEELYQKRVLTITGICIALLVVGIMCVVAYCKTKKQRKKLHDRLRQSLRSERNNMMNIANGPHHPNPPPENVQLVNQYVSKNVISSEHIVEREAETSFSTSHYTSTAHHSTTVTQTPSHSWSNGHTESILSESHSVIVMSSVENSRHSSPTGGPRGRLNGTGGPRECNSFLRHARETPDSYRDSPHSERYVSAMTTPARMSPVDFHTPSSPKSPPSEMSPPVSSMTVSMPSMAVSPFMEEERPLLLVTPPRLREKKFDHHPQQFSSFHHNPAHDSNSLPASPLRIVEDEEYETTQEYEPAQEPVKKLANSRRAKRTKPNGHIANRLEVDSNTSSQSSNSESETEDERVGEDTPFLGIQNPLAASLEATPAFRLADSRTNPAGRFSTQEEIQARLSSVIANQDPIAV

Row | Compound | composite z-score [1] | composite z-score [2] | composite z-score [3] | composite z-score [4] | composite z-score [5] | composite z-score [6] | composite z-score [7] | z-score [8] | composite z-score [9] | composite z-score [10]
1 | C=CCC(OC(C)=O)[C@@H]1[C@@H](N(Cc2cc3ccccc3o2)C(=O)c2ccc(C)cc2)c2cc(OCCCO)ccc2N1C(=O)c1ccc2ccccc2c1 (stereo not given in full) | -0.0336 | 0.117 | -0.0785 | 0.339 | 0.112 | -0.189 | 0.38 | -2.76 (inactive) | -0.0921 | -0.201
2 | CCCN1C(=O)[C@@]2(CCC(=O)OC(C)(C)C)N=C(c3ccc(OCCCO)cc3)O[C@H]2c2ccccc21 | -0.0952 | 0.108 | -0.0243 | 0.102 | 0.312 | 0.0163 | 0.959 | -1.22 (inactive) | 0.0225 | -0.191
3 | CC(C)(C)OC(=O)CC[C@]1(C(=O)N2CCCCC2)N=C(c2ccc(OCCCO)cc2)O[C@H]1c1ccccc1N=[N+]=[N-] | 1.14 | 0.933 | -0.0328 | 0.877 | 1.32 | 1.42 | 1.3 | -0.275 (inactive) | 1.24 | 0.0818
4 | CN(C)C(=O)[C@]1(CCC(=O)OC(C)(C)C)N=C(c2ccc(OCCCO)cc2)O[C@@H]1c1ccccc1N=[N+]=[N-] | 0.542 | 1.78 | 0.147 | 1.2 | 1.36 | 2.01 | 1.45 | 3.22 (inactive) | 1.43 | -0.0867
5 | O=C1O[C@@H](c2ccccc2)[C@@H](c2ccccc2)N2[C@@H](c3ccc(O)cc3)[C@]3(C(=O)Nc4ccc(C#CC5(O)CCCCCC5)cc43)[C@@H](C(=O)N3CCCCCCC3)[C@H]12 | 2.55 | 2 | 0.764 | 0.876 | 1.66 | 2.49 | 1.27 | -0.849 (inactive) | 2.79 | 0.67
6 | C=CCNC(=O)[C@H]1[C@@H]2C(=O)O[C@@H](c3ccccc3)[C@@H](c3ccccc3)N2[C@@H](c2ccc(O)cc2)[C@]12C(=O)N(C(=O)OCCOC)c1ccc(C#CCCO)cc12 | 0.174 | 1.93 | -0.154 | 0.932 | 0.0576 | 1.33 | 1.32 | -4.26 (inactive) | -0.0024 | -0.0618
7 | COc1ccc([Si](C)(C)[C@H]2[C@H](CC(=O)N(CCO)Cc3ccccc3)O[C@@]3(C(=O)N(Cc4cccc(N5CCC5=O)c4)c4ccccc43)[C@@H]2C)cc1 | 0.0204 | 0.906 | -0.131 | 0.55 | 0.629 | 1.18 | 1.07 | -1.55 (inactive) | -0.194 | -0.13
8 | C=CCN1C(=O)[C@]2(O[C@H](CCO)[C@@H]([Si](C)(C)c3ccc(OC)cc3)[C@@H]2C)c2cc(NC(=O)[C@H](C)O)ccc21 | -0.561 | 0.363 | -0.0158 | 1.08 | 0.327 | 1.35 | 1.2 | -3.94 (inactive) | -0.412 | -0.216
9 | COCCOC(=O)N1C(=O)[C@@]2(c3cc(C#CCNC(N)=O)ccc31)[C@H](C(=O)N1CCN(c3ncccn3)CC1)[C@H]1C(=O)O[C@H](c3ccccc3)[C@H](c3ccccc3)N1[C@@H]2c1ccccc1OCCO | 0.397 | 0.242 | 0.0811 | 0.947 | 1.12 | 0.727 | 1.09 | -0.311 (inactive) | 1.28 | -0.204
10 | COCCOC(=O)N1C(=O)[C@@]2(c3cc(C#CCCO)ccc31)[C@H](c1ccc(O)cc1)N1[C@H](c3ccccc3)[C@H](c3ccccc3)OC(=O)[C@H]1[C@@H]2C(N)=O | 1.04 | 0.751 | -0.0173 | 0.203 | -0.982 | 1.08 | 1.42 | -0.966 (inactive) | 0.102 | 0.113
11 | C=CCOC(=O)[C@@H]1[C@H]2C(=O)O[C@H](c3ccccc3)[C@H](c3ccccc3)N2[C@H](c2ccc(OCCOC(=O)[C@@H]3C[C@@H]4C(=O)N[C@@H](Cc5ccccc5)C(=O)N4[C@@H]3c3cccc(OCCO)c3)cc2)[C@@]12C(=O)Nc1ccc(I)cc12 | 0.224 | 0.63 | -0.0566 | 0.764 | 1.03 | 1.03 | 1.06 | 1.06 (inactive) | 0.043 | -0.0196
12 | O=C1C[C@@](C(=O)NC2CC2)(c2ccc([N+](=O)[O-])cc2)[C@@H](c2ccc(CO)cc2)N1CC12CC3CC(CC(C3)C1)C2 | -0.0569 | -0.121 | -0.0111 | 0.214 | 1.4 | 0.707 | 0.745 | -0.962 (inactive) | 0.424 | -0.136
13 | Cc1cc(C)cc(N2C(=O)CS(=O)(=O)C2c2cccc([N+](=O)[O-])c2)c1 (stereo not given) | 0.228 | 0.661 | 0.245 | 0.366 | 1.17 | 1.63 | 1.04 | -1.47 (inactive) | 1.18 | 1.53
14 | COC(=O)[C@@]1(Cc2ccccc2)[C@H]2c3cc(C(=O)N4CCCC4)n(C)c3C[C@H]2CN1C(=O)c1ccccc1 | 0.483 | -0.207 | 0.107 | -0.0646 | 1.67 | 1.51 | 1.25 | 0.121 (inactive) | 0.882 | 1.72
15 | COC(=O)[C@@]1(Cc2ccc(OC)cc2)[C@H]2c3cc(C(=O)N4CCCC4)n(Cc4cc(F)cc5c4OCOC5)c3C[C@H]2CN1C(=O)c1ccccc1 | 0.152 | -0.0429 | 0.275 | 0.535 | 1.74 | 2.29 | 1.28 | 1.61 (inactive) | 0.83 | 1.14
16 | CCOC(=O)[C@H]1C[C@H]2O[C@@]23C[C@H]1C(=O)N1CCCC1[C@@H]3O[Si](C)(C)C(C)(C)C (stereo not given in full) | -0.328 | -0.537 | -0.104 | -0.101 | -0.547 | -0.333 | -0.76 | -0.184 (inactive) | 0.0204 | 0.0274

— PubChem BioAssay
